# Experimental data taken from PubChem BioAssay (Tox21).
# Several values for one entry are separate records, joined by “and”; a condition that tells them apart may be missing. Equal entries are not always repeated. Records with an inconclusive call do not appear. Entries that show only a call come without a potency. The source holds several records for some structures; these can differ, active in one and inactive in another. Activity calls are given as the source filed them. Unless noted, the call rests on the fitted dose curve.
# Legend:
# [1] = biological target: Peroxisome proliferator-activated receptor delta (Homo sapiens) (UniProt Q03181); assay: qHTS assay to identify small molecule agonists of the peroxisome proliferator-activated receptor delta (PPARd) signaling pathway (AID 743212)
# Procedure, shortened: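 GeneBLAzer UAS-bla HEK293H cells carrying a PPARδ construct were exposed to compounds at 37 °C. Beta-lactamase activity was read by FRET fluorescence after 2 h at room temperature with LiveBLAzer B/G substrate.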
# [2] = qHTS assay to identify small molecule antagonists of the peroxisome proliferator-activated receptor delta (PPARd) signaling pathway - cell viability counter screen (AID 743213; active means well fitted curve in the direction sought with a large enough effect in the repeat runs; an effect the other way counts as inactive or inconclusive; further: nearly all actives have a fitted effect of over 50% in size; further: potency means the concentration at half of the fitted maximal effect)
# Procedure, shortened: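 Agonist-stimulated (L165041, 300 nM final) HEK293H PPARd UAS-bla cells are exposed to compounds for 17 h at 37 C, and ATP-based luminescence (CellTiter-Glo) from the same wells reports cytotoxicity.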
# [3] = biological target: Peroxisome proliferator-activated receptor delta (Homo sapiens) (UniProt Q03181); assay: qHTS assay to identify small molecule antagonists of the peroxisome proliferator-activated receptor delta (PPARd) signaling pathway (AID 743215; active means well fitted inhibition curve with a large enough effect in the signal ratio in the repeat runs, not every such curve was filed as active; the % refers to the signal ratio; further: series mostly up to about 62 µM)
# Procedure, shortened: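 PPARd-bla HEK293H cells (UAS-bla reporter) preincubated 5 h, then given compound plus 300 nM final L165041 agonist for 17 h at 37 C. Beta-lactamase activity read by LiveBLAzer B/G FRET substrate fluorescence after 2 h at room temperature.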
# [4] = biological target: Bile acid receptor (Homo sapiens) (UniProt Q96RI1); assay: qHTS assay to identify small molecule antagonists of the farnesoid-X-receptor (FXR) signaling pathway (AID 743217; active means well fitted inhibition curve with a large enough effect in the signal ratio in the repeat runs, not every such curve was filed as active; the % refers to the signal ratio)
# Procedure, shortened: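 FXR-UAS-bla HEK 293T cells (beta-lactamase reporter) given compound plus chenodeoxycholic acid (50 uM final), 16 h at 37C. LiveBLAzer B/G FRET substrate added for 2 h at room temperature; fluorescence read.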
# [5] = qHTS assay to identify small molecule agonists of the farnesoid-X-receptor (FXR) signaling pathway - cell viability counter screen (AID 743218; active means well fitted curve in the direction sought with a large enough effect in the repeat runs; an effect the other way counts as inactive or inconclusive; further: nearly all actives have a fitted effect of over 45% in size; further: potency means the concentration at half of the fitted maximal effect)
# Procedure, shortened: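 FXR-UAS-bla HEK 293T cells exposed to compounds for 16 h at 37C. Cytotoxicity read in the same wells by CellTiter-Glo luminescence after 30 min at room temperature, following the beta-lactamase FRET read.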
# [6] = biological target: Bile acid receptor (Homo sapiens) (UniProt Q96RI1); assay: qHTS assay to identify small molecule agonists of the farnesoid-X-receptor (FXR) signaling pathway (AID 743220; active means well fitted activation curve with a large enough effect in the signal ratio in the repeat runs, not every such curve was filed as active; the % refers to the signal ratio)
# Procedure, shortened: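 Beta-lactamase reporter under UAS control in GeneBLAzer FXR HEK 293T cells (5000/well) measured with LiveBLAzer FRET substrate after 2 h at room temperature. Compound exposure lasted 16 h at 37C.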
# [7] = qHTS assay to identify small molecule antagonists of the farnesoid-X-receptor (FXR) signaling pathway - cell viability counter screen (AID 743221; active means well fitted cell-killing curve with a large enough effect in the repeat runs, not every such curve was filed as active; further: nearly all actives have a fitted effect of over 50% in size; further: potency means the concentration at half of the fitted maximal effect)
# Procedure, shortened: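 CellTiter-Glo, 30 min RT, luminescence; same wells as the LiveBLAzer FRET read. Cells: FXR-UAS-bla HEK 293T. Treatment: compound with chenodeoxycholic acid 50 uM final, 16 h at 37 C.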
# [8] = biological target: Vitamin D3 receptor (Homo sapiens) (UniProt P11473); assay: qHTS assay to identify small molecule agonists of the vitamin D receptor (VDR) signaling pathway (AID 743222)
# Procedure, shortened: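 VDR-bla cells plated 4 h at 37 C, then exposed to compounds for 16 h at 37 C. Beta-lactamase reporter activity measured by fluorescence after 2 h room-temperature loading with LiveBLAzer B/G FRET substrate.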
# [9] = biological target: Vitamin D3 receptor (Homo sapiens) (UniProt P11473); assay: qHTS assay to identify small molecule antagonists of the vitamin D receptor (VDR) signaling pathway (AID 743223; active means well fitted inhibition curve with a large enough effect in the signal ratio in the repeat runs, not every such curve was filed as active; the % refers to the signal ratio)
# Procedure, shortened: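 After VDR-bla cells are plated and left 4 h at 37C, DMSO-dissolved compounds and 3 nM (final) calcitriol agonist are added. Incubation continues 16 h at 37C; FRET beta-lactamase substrate then develops 2 h at room temperature.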
# [10] = qHTS assay to identify small molecule agonists of the vitamin D receptor (VDR) signaling pathway - cell viability counter screen (AID 743224; active means well fitted curve in the direction sought with a large enough effect in the repeat runs; an effect the other way counts as inactive or inconclusive; further: nearly all actives have a fitted effect of over 50% in size; further: potency means the concentration at half of the fitted maximal effect)
# Procedure, shortened: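 VDR-bla cells, 4 h after plating, exposed to compounds for 16 h at 37C; viability then read in the same wells as CellTiter-Glo luminescence after 30 min at room temperature, following the bla FRET read.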
# [11] = qHTS assay to identify small molecule antagonists of the vitamin D receptor (VDR) signaling pathway - cell viability counter screen (AID 743225; active means well fitted curve in the direction sought with a large enough effect in the repeat runs; an effect the other way counts as inactive or inconclusive; further: nearly all actives have a fitted effect of over 50% in size; further: potency means the concentration at half of the fitted maximal effect)
# Procedure, shortened: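 Cytotoxicity toward the VDR-bla HEK 293T line was scored by ATP-based CellTiter-Glo luminescence, read in the wells already used for the beta-lactamase readout after 16 h compound treatment under 3 nM 1-alpha,25-dihydroxyvitamin D3 stimulation.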
# [12] = qHTS assay to identify small molecule agonists of the NFkB signaling pathway (AID 1159509; active means well fitted curve in the direction sought with a large enough effect in the signal ratio in the repeat runs, not every such curve was filed as active; the % refers to the signal ratio; further: series mostly up to about 61 µM)
# Procedure, shortened: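 ME-180 NFkB-bla, 2,000 cells/well, overnight plating; cpd pinned in DMSO, 5 h 37 C; B/G FRET substrate 1.5 h RT; ex 405, em 460/530 nm.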
# [13] = qHTS assay to identify small molecule agonists of the NFkB signaling pathway - cell viability counter screen (AID 1159515); further: nearly all actives have a fitted effect of over 55% in size; further: potency means the concentration at half of the fitted maximal effect
# Procedure, shortened: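 NFkB-bla ME-180 cells, 2,000/well, plated overnight at 37 C; compound added for 5 hr at 37 C. Viability read in the same wells as the bla reporter, by CellTiter-Glo luminescence after 30 min at room temperature.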
# [14] = qHTS assay to identify small molecule agonists of the endoplasmic reticulum stress response signaling pathway (AID 1159516; active means well fitted activation curve with a large enough effect in the signal ratio in the repeat runs, not every such curve was filed as active; the % refers to the signal ratio)
# Procedure, shortened: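 CellSensor ESRE-bla HeLa cells, 1,500 per well, plated overnight, then exposed to compounds for 5 hr at 37 C. Beta-lactamase reporter read with LiveBLAzer B/G FRET substrate after 2 hr at room temperature, 405 nm excitation, 460 and 530 nm emission.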
# [15] = qHTS assay to identify small molecule antagonists of the retinoid-related orphan receptor gamma (ROR-gamma) signaling pathway - cell viability counter screen (AID 1159520; active means well fitted curve in the direction sought with a large enough effect in the repeat runs; an effect the other way counts as inactive or inconclusive; further: nearly all actives have a fitted effect of over 50% in size; further: potency means the concentration at half of the fitted maximal effect)
# Procedure, shortened: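 Tet-on ROR gamma CHO cells were given compounds for 2 hr, then doxycycline hyclate at 1 uM final, and incubated 16 hr at 37 C. Viability was measured as ATP content by CellTiter-Glo luminescence.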
# [16] = biological target: Nuclear receptor ROR-gamma (Homo sapiens) (UniProt P51449); assay: qHTS assay to identify small molecule antagonists of the retinoid-related orphan receptor gamma (ROR-gamma) signaling pathway (AID 1159521; active means well fitted curve in the direction sought with a large enough effect in the repeat runs; an effect the other way counts as inactive or inconclusive; further: nearly all actives have a fitted effect of over 50% in size; further: potency means the concentration at half of the fitted maximal effect)
# Procedure, shortened: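 Readout: ONE-Glo luciferase luminescence, 30 min at room temperature. System: Tet-on RORγ CHO, RORE-LUC. Sequence: compound 2 h, doxycycline 1 uM final, 16 h at 37 C.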
# [17] = qHTS assay to identify small molecule agonists of the AP-1 signaling pathway - cell viability counter screen (AID 1159525); further: nearly all actives have a fitted effect of over 55% in size; further: potency means the concentration at half of the fitted maximal effect
# Procedure, shortened: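 AP-1-bla ME-180 cells in Opti-MEM with 0.5% dialyzed FBS, compound exposure 5 h at 37 C in 15-point titration. Viability read in the same wells as ATP content by CellTiter-Glo luminescence, normalised to tetra-n-octylammonium bromide and DMSO controls.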
# [18] = qHTS assay to identify small molecule agonists of the AP-1 signaling pathway (AID 1159526)
# [19] = biological target: Retinoic acid receptor RXR-alpha (Homo sapiens) (UniProt P19793); assay: qHTS assay to identify small molecule agonists of the RXR signaling pathway (AID 1159527); further: nearly all actives have a fitted effect of over 35% in size
# Procedure, shortened: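 Reporter activation is measured as beta-lactamase activity via FRET substrate cleavage (emission 460/530 nm) in HEK 293T cells expressing an RXR-alpha-driven bla construct, following 16 hr compound exposure at 37 C.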
# [20] = qHTS assay to identify small molecule agonists of the endoplasmic reticulum stress response signaling pathway - cell viability counter screen (AID 1159517)
# Procedure, shortened: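 ESRE-bla HeLa cells, 1,500 per well, seeded overnight then treated with compounds for 5 hr at 37 C. After the beta-lactamase read, viability in the same wells is measured by CellTiter-Glo luminescence after 30 min at room temperature.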
# Sequence of Bile acid receptor (Homo sapiens) (Q96RI1 whole entry, looked up): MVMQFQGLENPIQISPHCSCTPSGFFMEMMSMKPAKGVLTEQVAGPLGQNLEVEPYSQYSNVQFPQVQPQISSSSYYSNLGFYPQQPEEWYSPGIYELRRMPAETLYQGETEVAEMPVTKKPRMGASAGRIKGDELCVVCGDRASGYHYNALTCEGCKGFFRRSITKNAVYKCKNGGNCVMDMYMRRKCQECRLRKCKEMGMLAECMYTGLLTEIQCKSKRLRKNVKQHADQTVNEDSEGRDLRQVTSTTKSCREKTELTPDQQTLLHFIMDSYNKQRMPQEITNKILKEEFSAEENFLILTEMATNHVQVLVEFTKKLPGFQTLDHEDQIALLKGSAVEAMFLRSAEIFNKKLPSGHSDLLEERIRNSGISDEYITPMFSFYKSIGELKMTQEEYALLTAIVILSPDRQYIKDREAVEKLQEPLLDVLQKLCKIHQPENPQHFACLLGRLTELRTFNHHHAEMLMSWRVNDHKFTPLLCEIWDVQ
# Sequence of Retinoic acid receptor RXR-alpha (Homo sapiens) (P19793 whole entry, looked up): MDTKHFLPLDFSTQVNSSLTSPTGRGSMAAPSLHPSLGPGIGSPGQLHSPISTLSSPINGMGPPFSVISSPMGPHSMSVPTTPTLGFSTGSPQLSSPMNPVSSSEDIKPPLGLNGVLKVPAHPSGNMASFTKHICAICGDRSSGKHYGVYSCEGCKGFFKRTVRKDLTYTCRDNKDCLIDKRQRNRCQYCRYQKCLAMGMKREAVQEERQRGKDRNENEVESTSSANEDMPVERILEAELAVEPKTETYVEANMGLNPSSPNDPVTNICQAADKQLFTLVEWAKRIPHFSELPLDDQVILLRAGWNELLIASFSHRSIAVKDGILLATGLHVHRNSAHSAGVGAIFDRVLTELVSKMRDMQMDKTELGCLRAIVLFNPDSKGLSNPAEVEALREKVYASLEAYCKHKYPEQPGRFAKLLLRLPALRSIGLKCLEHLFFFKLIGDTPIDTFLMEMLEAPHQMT
# Sequence of Peroxisome proliferator-activated receptor delta (Homo sapiens) (Q03181 whole entry, looked up): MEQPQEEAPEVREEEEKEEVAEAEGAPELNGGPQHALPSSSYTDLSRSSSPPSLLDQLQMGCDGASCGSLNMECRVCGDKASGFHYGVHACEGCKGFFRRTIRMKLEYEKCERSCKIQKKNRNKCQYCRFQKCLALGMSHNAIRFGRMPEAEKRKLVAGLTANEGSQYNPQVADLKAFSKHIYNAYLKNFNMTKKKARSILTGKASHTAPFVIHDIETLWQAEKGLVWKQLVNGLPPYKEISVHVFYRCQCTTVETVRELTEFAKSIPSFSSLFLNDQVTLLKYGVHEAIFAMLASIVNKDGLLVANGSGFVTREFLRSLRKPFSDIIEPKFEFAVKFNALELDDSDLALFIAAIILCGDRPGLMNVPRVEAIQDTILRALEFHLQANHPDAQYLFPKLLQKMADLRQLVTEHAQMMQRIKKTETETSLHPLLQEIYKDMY
# Sequence of Vitamin D3 receptor (Homo sapiens) (P11473 whole entry, looked up): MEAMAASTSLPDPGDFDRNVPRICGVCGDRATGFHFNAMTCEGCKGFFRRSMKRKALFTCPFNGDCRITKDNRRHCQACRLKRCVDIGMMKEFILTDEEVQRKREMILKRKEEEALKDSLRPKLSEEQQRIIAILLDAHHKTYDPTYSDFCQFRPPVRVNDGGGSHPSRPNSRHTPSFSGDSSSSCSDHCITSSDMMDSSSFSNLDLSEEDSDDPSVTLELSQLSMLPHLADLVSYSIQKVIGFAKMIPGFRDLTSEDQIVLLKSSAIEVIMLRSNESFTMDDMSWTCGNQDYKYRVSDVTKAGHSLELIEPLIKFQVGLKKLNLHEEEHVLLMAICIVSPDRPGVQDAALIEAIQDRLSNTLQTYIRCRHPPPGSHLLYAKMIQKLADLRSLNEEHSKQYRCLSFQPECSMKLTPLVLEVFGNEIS
Compound,outcome [1],Potency [2],Potency [3],Potency [4],Potency [5],outcome [6],Potency [7],outcome [8],outcome [9],Potency [10],Potency [11],outcome [12],Potency [13],Potency [14],Potency [15],Potency [16],Potency [17],outcome [18],Potency [19],Potency [20]
COc1ccc(OC)c(C(O)CNC(=O)CN)c1 (configuration not stated),inactive,inactive,inactive,inactive,inactive,inactive,inactive,inactive,inactive,inactive,inactive,inactive,inactive,inactive,inactive,inactive,inactive,inactive,inactive,
CC(C)OB(OC(C)C)OC(C)C,,inactive,,inactive,inactive,inactive,inactive,inactive,inactive,inactive,inactive,inactive,inactive,inactive,inactive,inactive,inactive,inactive,inactive,inactive
CCOC(=O)C(C#N)=C(c1ccccc1)c1ccccc1,inactive,inactive,inactive,inactive,inactive,inactive,inactive,,,inactive,inactive,inactive,inactive,inactive,inactive,,inactive,inactive,,inactive
CCCCCCCCCC(=O)OC,inactive,,inactive,inactive,inactive,inactive,inactive,,,inactive,inactive,inactive,inactive,inactive,inactive,inactive,inactive,inactive,inactive,inactive
Nc1ccc(Cl)cc1Cl,inactive,,inactive,inactive,inactive,inactive,inactive,,,inactive,,inactive,inactive,inactive,inactive,inactive,inactive,inactive,inactive,inactive
CCCC(=O)O,inactive,inactive,inactive,,inactive,,inactive,inactive,inactive,inactive,,inactive,inactive,inactive,inactive,inactive,inactive,inactive,inactive,
Cc1cccc([N+](=O)[O-])c1C,inactive,,inactive,,inactive,,inactive,inactive,inactive,inactive,inactive,inactive,inactive,inactive,inactive,,inactive,inactive,inactive,inactive
CC(C(=O)O)c1cccc(C(=O)c2ccccc2)c1 (configuration not stated),inactive,,inactive,,inactive,,inactive,,,inactive,inactive,inactive,inactive,inactive,inactive,inactive,inactive,inactive,inactive,inactive
Cn1cnc([N+](=O)[O-])c1Sc1ncnc2nc[nH]c12,inactive,inactive,inactive,,inactive,,inactive,,,,,inactive,inactive,inactive,inactive,30.5 µM (active) and inactive,inactive,inactive,inactive,inactive
Brc1cc(Oc2cc(Br)c(Br)c(Br)c2Br)c(Br)c(Br)c1Br,inactive,,inactive,,inactive,,inactive,,,inactive,inactive,inactive,1.56 µM (active) and inactive,inactive,inactive,inactive,55.2 µM (active) and inactive,inactive,inactive,
CN1C(C(=O)Nc2ccccn2)=C(O)c2ccccc2S1(=O)=O,inactive,inactive,inactive,inactive,inactive,inactive,inactive,inactive,inactive,inactive,inactive,inactive,inactive,inactive,inactive,inactive,inactive,inactive,inactive,
C=CC(C)(CCC=C(C)C)OC(C)=O (configuration not stated),inactive,inactive,inactive,inactive,inactive,inactive,inactive,inactive,inactive,inactive,inactive,inactive,inactive,inactive,inactive,inactive,inactive,inactive,inactive,
Cc1ccc2c(n1)Oc1ccc(C(C)C(=O)OCC(=O)N(C)C)cc1C2 (configuration not stated),inactive,inactive,inactive,,inactive,,inactive,inactive,inactive,inactive,,inactive,inactive,inactive,inactive,inactive,inactive,inactive,inactive,
O=C(O)c1ccccc1Nc1cccc(C(F)(F)F)c1,,inactive,inactive,,inactive,,inactive,,inactive,inactive,,inactive,inactive,inactive,inactive,inactive,inactive,inactive,,inactive
O=C(c1ccc(OCCN2CCCCC2)cc1)c1c(-c2ccc(O)cc2)sc2cc(O)ccc12,,24.6 µM (active) and 8.71 µM (active) and 26.6 µM (active),,,49 µM (active) and 12.3 µM (active) and 23.7 µM (active),,55 µM (active),,,55 µM (active) and 21.9 µM (active) and 33.5 µM (active),17.4 µM (active),inactive,55 µM (active) and 54.9 µM (active) and inactive,inactive,61.2 µM (active) and inactive,13.7 µM (active) and 19.3 µM (active),inactive,inactive,,inactive
